We go through 40 molecules from PubChem BioAssay (NCATS).

Molecules are shown by their SMILES. Records with an inconclusive call do not appear. Where a call stands in place of a potency, no number is given. Activity calls are given as the source filed them. Calls come from the whole dose curve; as a rule, active = well fitted inhibition curve with a large enough effect; inconclusive = small, poorly fitted or top-dose-only effect; inactive = flat fitted curve, though single readings scatter.

The assay is described as follows: qHTS to identify inhibitors of the type 1 interferon - major histocompatibility complex class I in skeletal muscle: primary screen against the NCATS Pharmaceutical Collection (AID 1347407). The note with it: human skeletal muscle cells, IFN-b-induced MHC-I HiBiT luminescence, 24 h; series mostly up to 45.9 µM. The source says: Assay Submitter (PI): Travis B. Kinder Ph.D. & James Inglese Ph.D.
Assay Development and Screening Technology Laboratory (ADST)
National Center for Advancing Translational Sciences (NCATS), Rockville, MD
National Institute of Health (NIH), Bethesda, Maryland
Idiopathic inflammatory myopathies, collectively referred to as myositis, are a group of rare autoimmune diseases characterized by skeletal muscle inflammation, weakness, and usually accompanied by systemic pathologies of the skin, lungs, or vasculature. Current immunosuppressive therapies and glucocorticoids are often not curative and are accompanied by harsh side effects, especially in children with juvenile myositis. We initiated a drug repurposing and development program to identify more targeted, less toxic therapeutics to treat myositis. Although its cause is not known, muscle from a subset of patients have an abundance of the inflammatory type 1 interferon (IFN) and a down-stream product major histocompatibility complex class I (MHC class I), which are both thought to contribute to damage and weakness. We conducted quantitative high throughput screening on 6,576 compounds (4,679 unique) through a series of cell-based assays to identify those that inhibit the IFN-stimulated expression of MHC class I in muscle precursor cells (myoblasts). The compound identification and evaluation strategy utilized a primary screen with reporter-tagged MHC class I in genome-engineered myoblasts, ATP content counter screen for viability, HLA-ABC immunofluorescence secondary screen, and HLA-B RT-qPCR tertiary screen.
The primary screen utilized CRISPR/Cas9 genome-engineering of immortalized human myoblasts, C25cl48, where a pro-luminescent reporter HiBit was fused to the C-terminus of endogenous MHC class I allele HLA-B*08:01 (HLA-B HiBit myoblasts). HiBit is an 11 amino acid fragment of NanoLuc luminescent reporter (Promega Corporation), and when complexed to the larger LgBit fragment, the reconstituted enzyme produces light in the presence of furimazine substrate (Schwinn et al., 2018). Briefly, HLA-B HiBit myoblasts were plated into 1536-well plates, treated with 4.0 ng/ml human IFN-beta and 2,816 compounds from the NCATS Pharmaceutical Collection (NPC) that contains all drugs approved in the US, EU, and Japan (Huang et al., 2011) in an 8-point, 1:5 titration with a high final concentration of 46 uM. After 24 hrs of treatment, cells were assayed by Nano-Glo HiBiT Lytic Detection System (Promega) and luminescence measured by a ViewLux 1430 Ultra HTS (Perkin Elmer).
Huang R, Southall N, Wang Y, Yasgar A, Shinn P, Jadhav A, Nguyen D-T, Austin CP. 2011. The NCGC pharmaceutical collection: a comprehensive resource of clinically approved drugs enabling repurposing and chemical genomics. Sci Transl Med 3:80ps16. doi:10.1126/scitranslmed.3001862
Schwinn MK, Machleidt T, Zimmerman K, Eggers CT, Dixon AS, Hurst R, Hall MP, Encell LP, Binkowski BF, Wood K V. 2018. CRISPR-Mediated Tagging of Endogenous Proteins with a Luminescent Peptide. ACS Chem Biol 13:467-474. doi:10.1021/acschembio.7b00549
PROTOCOL TABLE (as described by Inglese et al., 2007)
SEQUENCE No. (e.g., 1, 2, 3, etc.); […] (e.g., Cells, Incubation, Reagent, etc.); VALUE; DESCRIPTION
1a; Cells; 5 uL; Use a Multidrop Combi (Thermo Scientific) to seed 350 cells/well into nine Greiner 1536 well white/solid bottom, high base, TC plates in 5 ul/well of iHSKM growth medium (GM) without dexamethasone into columns 1+2. Add metal lids with gas-exchange holes
1b; Cells; 5 uL; Use a Multidrop Combi (Thermo Scientific) to seed 350 cells/well into nine Greiner 1536 well white/solid bottom, high base, TC plates in 5 ul/well of iHSKM GM without dexamethasone + 4 ng/ml IFN-b into columns 3 - 48. Add metal lids with gas-exchange holes
2; Incubate; 1 hr; Incubate at 37 C, 5% CO2, 95% RH
[…]
In general terms: In qHTS, concentration-response curves come from the screen itself.
Take `CN(C)CCCN1c2ccccc2Sc2ccc(Cl)cc21`: the Potency entry is “inactive”. On to `CCCCN(CCCC)CC(O)c1cc(Cl)cc2c1-c1ccc(Cl)cc1/C2=C/c1ccc(Cl)cc1` (stereo not given), for which the Potency entry was “inactive”. For `C[C@](N)(Cc1ccc(O)cc1)C(=O)O`, the activity change, negative = inhibition is -0.196% [at 3.83 µM] (inactive).

Consider `CCCn1cnc2c1c(=O)n(CCCCC(C)=O)c(=O)n2C`, for which the Potency result was “inactive”. For `CCCCc1ncc(/C=C(\Cc2cccs2)C(=O)O)n1Cc1ccc(C(=O)O)cc1`, the Potency entry was “inactive”. Same read-out and setting: then `N[C@H](C(=O)O)c1ccc(O)cc1`, with “inactive”. The same measure, in the same setting: for `O=C1NC(=O)[C@@]2(CCOc3ccc(F)cc32)N1` the value was “inactive”; for `CC(=O)Nc1ccc(/C=N/NC(N)=S)cc1`, “inactive”; for `O=C(O)CN1C(=O)c2cccc3cccc(c23)C1=O`, “inactive”. As to `CCN(CC)C(=O)Nc1ccc(OCC(O)CNC(C)(C)C)c(C(C)=O)c1` (stereo not given), the Potency result is “inactive”. Regarding `CC1(C)OC(=O)NC1=O`, the Potency result was “inactive”.

`CCCCCCCCCCCCCCCC(=O)NCCO`: the Potency entry is “inactive”. Take `CCCCOC(=O)c1ccc(O)cc1`: the Potency result is “inactive”. Turning to `O=C(O)c1ccccn1`, the Potency entry was “inactive”. As for `CS(=O)(=O)c1ccc([C@@H](O)[C@@H](CF)NC(=O)C(Cl)Cl)cc1`, the Potency result was “inactive”. Consider `C[C@@H]1C[C@H]2[C@@H]3C[C@H](F)C4=CC(=O)C=C[C@]4(C)[C@@]3(F)[C@@H](O)C[C@]2(C)[C@@]1(O)C(=O)CO`, for which the Potency result was “inactive”. On to `C[C@@H]1CCN(C(=O)[C@H](CCCN=C(N)N)NS(=O)(=O)c2cccc3c2NC[C@H](C)C3)[C@@H](C(=O)O)C1`, for which the Potency result was “inactive”.

As for `CCCCCCCCCCCCOS(=O)(=O)O`, the Potency result is “inactive”. Take `O=c1[nH]c(=O)c2[nH]c(=O)[nH]c2[nH]1`: the activity change, negative = inhibition is -11.3% [at 9.18 µM] (inactive). Regarding `CN1[C@@H]2CC(OC(=O)[C@H](CO)c3ccccc3)C[C@H]1[C@@H]1O[C@@H]12` (stereo not given in full), the Potency result is “inactive”.

Regarding `CCOC(=O)c1ccc(O)cc1`, the Potency result is “inactive”. As for `CC(CN1c2ccccc2Sc2ccccc21)N(C)C` (stereo not given), the Potency entry was “inactive”. With `NCCNCCNCCN`, the Potency entry was “inactive”. For the molecule `Cc1cccc(C)c1NC(=O)CN(CC(=O)O)CC(=O)O`, the Potency entry is “inactive”. On to `CCCCCCCCCCCCCCCCCCOCC(O)CO` (stereo not given), for which the Potency entry is “inactive”. For the molecule `NC1CCN(c2cccc(Cl)n2)CC1`, the Potency result was “inactive”.

On to `CCCCN(CCCC)CCCOC(=O)c1ccc(N)cc1`, for which the Potency entry was “inactive”. For the molecule `CC(=O)c1ccc2c(c1)N(CCCN(C)C)c1ccccc1S2`, the Potency entry was “inactive”. As for `Oc1cccc(O)c1`, the Potency result is “inactive”. As to `NC(=O)NC(=O)Cc1ccccc1`, the Potency result was “inactive”. For the molecule `Nc1ncnc2c1ncn2[C@@H]1O[C@H](CO)[C@@H](O)[C@H]1O`, the Potency result is “inactive”.

As for `O=C(O)c1ccccc1O`, the Potency entry was “inactive”.

As for `COc1cc2[nH]c(=O)[nH]c(=O)c2cc1OC`, the Potency result is “inactive”. For the molecule `CCCCOc1cc(C(=O)OCCN(CC)CC)ccc1N`, the Potency entry was “inactive”. For `c1ccc2c(CC3=NCCN3)cccc2c1`, the Potency result was “inactive”. On to `C[C@@H]1CC[C@@]2(OC1)O[C@H]1C[C@H]3[C@@H]4CC[C@H]5C[C@@H](O)CC[C@]5(C)[C@H]4CC(=O)[C@]3(C)[C@H]1[C@@H]2C`, for which the activity change, negative = inhibition is -0.255% [at 3.83 µM] (inactive). Take `O=c1cc[nH]c(=O)[nH]1`: the Potency entry was “inactive”. Same read-out and setting: for `CCCc1c(OCCCCc2nn[nH]n2)ccc(C(C)=O)c1O` the value was “inactive”; for `CC(C(O)c1ccc(O)cc1)N1CCC(Cc2ccccc2)CC1` (stereo not given), “inactive”. `O=C1O[C@H](CO)[C@@H](O)[C@H](O)[C@H]1O`: the Potency result is “inactive”.
